Source: PubChem BioAssay
Sampled rows, rich in hits. Any-hit rate of the full collection: about 2.4%.
TDP1 inh: qHTS Assay for Inhibitors of Tyrosyl-DNA Phosphodiesterase (TDP1). 350,000 tested, 0.28% active. Potency, µM (top dose mostly 130 µM), for inactives: at the highest dose activity change, negative = inhibition, most hits filed as inhibitors. recombinant TDP1, AlphaScreen DNA substrate cleavage. AID 485290, 2010; note: % is set by controls: 0 for no effect and ±100 for the full control effect; nearly all actives have a fitted effect of over 40% in size
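Recombinant human Tdp1 (E. coli-expressed, 1 nM final) preincubated with compounds 15 min at room temperature, then 5'-biotin/3'-phosphotyrosine-FITC DNA substrate (15 nM final) added for 5 min. AlphaScreen beads (10 ug/ml final) added 10 min; cleavage lowers signal.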
POLH inh: qHTS for Inhibitors of Polymerase Eta | AID 588591, 2011 | DNA polymerase eta (Homo sapiens), Q9Y253 | Potency, µM (top dose mostly 114 µM), without a hit: at the highest dose activity change, negative = inhibition, hits mostly inhibitors | 390,000 tested, 1.2% active | recombinant Pol eta, fluorescent DNA replication assay; note: % is set by controls: 0 for no effect and ±100 for the full control effect
Target sequence (Q9Y253 whole entry, looked up): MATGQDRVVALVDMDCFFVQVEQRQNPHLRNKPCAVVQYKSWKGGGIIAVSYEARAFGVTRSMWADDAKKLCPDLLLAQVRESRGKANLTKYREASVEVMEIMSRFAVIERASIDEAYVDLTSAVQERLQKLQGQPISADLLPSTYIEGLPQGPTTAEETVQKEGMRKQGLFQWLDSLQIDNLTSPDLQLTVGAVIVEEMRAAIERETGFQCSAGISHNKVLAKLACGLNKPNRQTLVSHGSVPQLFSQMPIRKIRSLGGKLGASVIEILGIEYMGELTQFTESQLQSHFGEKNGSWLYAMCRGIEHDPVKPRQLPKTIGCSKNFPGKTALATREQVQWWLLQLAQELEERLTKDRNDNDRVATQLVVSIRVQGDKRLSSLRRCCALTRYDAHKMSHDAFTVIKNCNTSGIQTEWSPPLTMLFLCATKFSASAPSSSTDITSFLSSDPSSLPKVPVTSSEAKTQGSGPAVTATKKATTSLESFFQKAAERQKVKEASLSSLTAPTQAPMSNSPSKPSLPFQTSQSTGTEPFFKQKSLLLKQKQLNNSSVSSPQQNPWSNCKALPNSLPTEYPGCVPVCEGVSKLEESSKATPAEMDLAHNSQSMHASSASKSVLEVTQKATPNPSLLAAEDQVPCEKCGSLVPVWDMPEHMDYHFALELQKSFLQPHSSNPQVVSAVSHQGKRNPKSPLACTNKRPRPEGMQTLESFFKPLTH
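Fluorescent replication assay: 50 nM final substrate added after a 15 min room-temperature compound preincubation with 10 nM enzyme. Signal taken at 0 min and again at 10 min.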
POLB inh: qHTS Assay for Inhibitors of DNA Polymerase Beta | Pol beta primer extension/strand displacement, fluorescence kinetic | Potency, µM (doses to about 114 µM), inactives show top-dose activity change, negative = inhibition, usual class: inhibitors | 340,000 tested, 1.3% active | AID 485314, 2010; note: % is set by controls: 0 for no effect and ±100 for the full control effect
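Preincubation: enzyme (10 nM) with compound, 15 min, RT. Reaction: substrate added to 50 nM final. Reads: 0 and 10 min. Analysis: normalized, Hill fit.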
Pol iota inh: qHTS for Inhibitors of Polymerase Iota; DNA polymerase iota (Homo sapiens), Q9UNA4; Pol iota fluorescent replication assay, 10 min; Potency, µM (highest dose often 115 µM), without a hit: top-dose activity, negative = inhibition, hits mostly inhibitors; 390,000 tested, 1% active; AID 588590, 2011
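Fluorescent replication assay read twice, at 0 min and 10 min after adding 50 nM (final) substrate. Enzyme (10 nM) and compounds were first incubated 15 min at room temperature; enzyme-free buffer wells were negative controls.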
Pol kappa inh: qHTS for Inhibitors of Polymerase Kappa. purified Pol kappa, fluorescent DNA synthesis assay, 10 min. Potency, µM (highest dose often 107 µM), inactives show top-dose activity, negative = inhibition, most hits filed as inhibitors. 400,000 tested, 0.53% active. AID 588579, 2011; note: % is set by controls: 0 for no effect and ±100 for the full control effect
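Inhibition of 10 nM Pol kappa is measured by a fluorescent read-out at 0 and 10 min following addition of 50 nM substrate (final), with a 15-min room-temperature compound preincubation.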
* = called active by the depositor; ? = inconclusive; / = no result given; [ ] = remark or other dose. Calls come from the whole dose curve; as a rule, active = well fitted curve in the direction sought with a large enough effect; inconclusive = small, poorly fitted or top-dose-only effect, or another doubt; inactive = no such curve, though single readings can be large; an effect the other way counts as inactive or inconclusive. Potency is the fitted concentration of half-maximal effect.

SMILES	TDP1 inh	POLH inh	POLB inh	Pol iota inh	Pol kappa inh
COc1ccc(CN2C=C3C(=O)C(C)(OC(=O)C4CCCC4)C(=O)C=C3C=C2c2ccsc2)cc1 (centres undefined)	9%[21 µM]	4%	-17%	-4%	-34%
O=S(=O)(O)c1ccc2c(N=Nc3ccc(S(=O)(=O)O)c4ccccc34)c(O)c(S(=O)(=O)O)cc2c1	?	/	/	45µM*	45µM*
COc1ccc(C2CC(=O)c3cc(-c4nc(-c5ccc(Cl)cc5)c(C)s4)c(=O)[nH]c3C2)cc1 (centres undefined)	-5%	1%	?	1%	-2%
O=[N+]([O-])c1ccc(O)c(/C=N/n2cnc3ccccc32)c1	3%	-18%	1%	4%	-10%
Cc1csc(NC(=O)Nc2ccc(Cl)cc2)n1	-8%	?	28µM*	?	-35%
Cc1cccc(NC(=O)CN2C(=O)N/C(=C/c3ccc(-c4cccc(C(=O)O)c4C)o3)C2=O)c1	0%	79µM*	?	-9%	-23%
O=C(COC(=O)c1cccc(Br)c1)NCc1ccco1	0%	79µM*	/	25µM*	?
COC(=O)c1ccccc1S(=O)(=O)N1CCc2nc(-c3ccccc3)c3c(c2C1)CO[C@@H](C)C3	16%[12.3 µM]	/	/	/	/
COc1ccc(NC(=O)Cc2ccccc2)cn1	4%	-11%	-17%	86%	-27%
CCS(=O)(=O)N1Cc2ccccc2CC1C(=O)Nc1ncc(C)s1 (centres undefined)	5%	-11%	-3%	17%	0%
CCOC(=O)c1c(S(=O)(=O)NCC(=O)N(C)c2ccc(C)cc2)c(C)n(C)c1C	0%	45µM*	7%	-5%	-14%[60.1 µM]
CC(C)(CO)[C@@H](O)C(=O)NCCC(=O)NCCSSCCNC(=O)CCNC(=O)[C@H](O)C(C)(C)CO	/	/	/	/	-3%[19.4 µM]
CC1=NNC(=O)C1Oc1ccccc1 (centres undefined)	/	-8%	-2%	25µM*	-9%
Cc1cc2c(s1)c1cnn(Cc3ccccc3)c(=O)c1n2C	-1%	/	/	/	/
COCCNC(=O)c1sc2nc3n(c(=O)c2c1C)CCC3	5%	4%	-22%	10%	-13%
COc1cccc(/C=N/Nc2ccc([N+](=O)[O-])cc2)c1O	/	-12%	45µM*	20%	-4%
O=C(CSc1ccsc1[N+](=O)[O-])NC1CCCC1	-14%	56µM*	?	45µM*	-51%
Nc1nc(=S)ss1	/	-2%	/	28µM*	-12%
Cc1cc2nc3ccc(N(C)C)cc3nc2cc1N	/	?	/	6.3µM*	?
COc1cc(NC(=O)c2cnc(N)s2)cc(C(=O)Nc2cccc(C(F)(F)F)c2)c1	-8%	-9%	2%	2.2µM*	-12%
CCOc1cc(/C=C2/C(=N)N3C(=NC2=O)SN=C3S(=O)(=O)C(C)C)ccc1OC(=O)c1ccco1	4%	45µM*	-1%	4%	-10%
O=c1cc(-c2c(O)c3ccccc3n(Cc3ccccc3)c2=O)[nH][nH]1	5%	?	8.9µM*	?	79µM*
O=C(CSc1ncnc2nc[nH]c12)Nc1nnc(SCc2ccc(Cl)c(Cl)c2)s1	0%	?	40µM*	?	-15%
O=C(N/N=C/C=C/c1ccc([N+](=O)[O-])cc1)c1cccs1	/	?	7.1µM*	?	-16%
COc1cc(OC)c(OC)cc1/C=C/c1cc[n+](C)c2ccccc12	/	/	/	71µM*	89µM*
SMILES	TDP1 inh	POLH inh	POLB inh	Pol iota inh	Pol kappa inh
CC[N+](C)(C)c1ccc(/C=C/c2ccnc3ccccc23)cc1	/	/	/	79µM*	?
Nc1ccc2c(O)cc(S(=O)(=O)O)cc2c1	/	5.6µM*	/	8.9µM*	14µM*
Cc1cc(C)cc(OCCSc2nc3ccc(NC(=O)c4ccc5c(c4)OCO5)cc3s2)c1	2%	-7%	17%	?	-21%
Cc1c(C(=O)N/N=C/c2ccc(-c3ccccc3[N+](=O)[O-])o2)sc(N)c1C#N	/	14µM*	-6%	56µM*	-12%
COc1ccc(CNC(=O)CCc2c(C)c3cc4c(C)c(C)oc4cc3oc2=O)cc1	-2%	-24%	22µM*	13%	-6%
O=C(CCCn1c(=S)[nH]c2cc3c(cc2c1=O)OCO3)NCc1cccc(Cl)c1	1%	-17%	1%	45µM*	?
CCCN(CCC)Cc1c(C(=O)N/N=C/C(C)=C\c2ccco2)nnn1-c1nonc1N	4%	-16%	-10%	28%	-5%
S=c1[nH]nc(-c2ccccn2)n1/N=C/c1ccc(-c2ccccc2Cl)o1	5%	1%	22µM*	43%	-15%
CCCOc1ccc(-c2c(C(=O)N/N=C(\C)c3cccnc3)nnn2-c2nonc2N)cc1	-5%	4%	1%	45µM*	-31%
O=C(c1ccccc1)N1CCc2cc(CNS(=O)(=O)c3ccc(Cl)s3)ccc21	5%	-15%	1%	39%	-12%[60.1 µM]
COc1cc(C(=O)Nc2cccc(OCc3cc(=O)n4cc(C)sc4n3)c2)cc(OC)c1OC	9%	4%	5%	8%	-12%
COc1ccc(C(=O)N2CCN(C(=O)COc3ccc(Br)cc3)CC2)cc1OC	/	-18%	1%	-10%	7%
O=C(COC(=O)CCNS(=O)(=O)c1ccc(Cl)cc1)NCc1ccco1	2%	9%	-5%	5%	-3%
O=C(NCCCc1nc2ccccc2n1Cc1ccc(F)cc1)C1CCCCC1	8%	-14%	4%	-6%	-23%
Cc1ccc2nc(Cl)c(C3CC(c4cccs4)=NN3C(=O)CCCC(=O)O)cc2c1 (centres undefined)	3%	-6%	-10%	?	0%
C#CCn1cc(/C=N/NC(=O)COc2cccc3cccnc23)c2ccccc21	0%	?	?	22µM*	?
O=C(CS(=O)c1ccc(C(F)(F)F)cc1[N+](=O)[O-])Oc1ccccc1 (centres undefined)	-5%	-2%	-15%	?	-18%
Cc1nnc(N/N=C/c2cccc(C(F)(F)F)c2)n1N	/	-16%	3%	13µM*	-13%
C(=C\c1ccc2ccccc2n1)/c1ccccc1	-10%	-9%	50%	-20%	-19%
COc1cccc(NS(=O)(=O)c2ccc3c(c2)CCC(=O)N3)c1	0%	/	/	/	/
CCN(CC)Cc1oc(CO)cc(=O)c1O	50µM*	-18%	?	?	-13%
